Screening data as filed in PubChem.
A selection: hits, their analogues and other compounds. The true share with any hit is near 15%.
Gal4-VP16 FLuc: inhibits Gal4-VP16 luciferase reporter, ROR gamma counter-screen; 310,000 tested, 3.5% active; Drosophila S2 Gal4-VP16 UAS-luciferase, luminescence, 20 h; Potency, µM (series often up to 53.6 µM), usual class: inhibitors; AID 2546;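 note: Gal4-VP16 expression switched on by copper sulfate through the metallothionein promoter; nearly all actives have a fitted effect of over 50% in size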
DT40 TDP1 no CPT: qHTS for Inhibitors of human tyrosyl-DNA phosphodiesterase 1 (TDP1): qHTS in cells in absence of CPT. DT40 Tdp1-/- hTDP1 cells, no CPT, ATP luminescence, 48 h. Potency, µM (top dose mostly 46.2 µM), usual class: inhibitors. 420,000 tested, 15% active. AID 686978, 2013; note: nearly all actives have a fitted effect of over 55% in size
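Luminescent ATP content (CellTiter-Glo) served as the growth readout. Knockout chicken DT40 cells expressing human TDP1 were exposed to compounds without camptothecin for a minimum 48 hr at 37 °C.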
12-LOX inh: blocks human arachidonate 12S-lipoxygenase. purified 12hLO, xylenol orange hydroperoxide absorbance. 580,000 tested, 1.1% active. P18054. Potency, µM (doses to about 108 µM), usual class: inhibitors. AID 1671190
Target sequence (P18054 whole entry, looked up): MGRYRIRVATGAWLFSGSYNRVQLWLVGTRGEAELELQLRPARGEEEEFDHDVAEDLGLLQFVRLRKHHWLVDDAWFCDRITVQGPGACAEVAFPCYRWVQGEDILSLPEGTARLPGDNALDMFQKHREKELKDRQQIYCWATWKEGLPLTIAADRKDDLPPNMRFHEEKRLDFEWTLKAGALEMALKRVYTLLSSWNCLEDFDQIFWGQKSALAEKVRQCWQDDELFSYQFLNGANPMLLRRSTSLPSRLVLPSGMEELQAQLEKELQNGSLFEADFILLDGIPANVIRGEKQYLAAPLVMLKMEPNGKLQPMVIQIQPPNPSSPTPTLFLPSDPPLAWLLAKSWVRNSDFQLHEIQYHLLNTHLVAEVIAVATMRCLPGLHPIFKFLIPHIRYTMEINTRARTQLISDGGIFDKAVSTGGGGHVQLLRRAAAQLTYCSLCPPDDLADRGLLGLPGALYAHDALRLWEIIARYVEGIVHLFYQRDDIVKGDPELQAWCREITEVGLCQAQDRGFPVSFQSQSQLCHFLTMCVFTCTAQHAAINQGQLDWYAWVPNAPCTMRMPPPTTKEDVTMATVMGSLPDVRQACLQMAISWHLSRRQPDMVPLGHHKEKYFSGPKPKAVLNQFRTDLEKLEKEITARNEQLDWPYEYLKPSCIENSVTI
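Hydroperoxide product was detected by ferrous iron/xylenol orange as the 573 to 405 nm absorbance ratio. Arachidonic acid at 40 uM (final) was turned over for 30 min at room temperature by 150 nM human 12hLO, pH 7.0 Hepes buffer, after 15 min compound preincubation.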
TDP1 cell CPT: DT40-hTDP1 cell growth loss with CPT. 420,000 tested, 12% active. AID 686979. Potency, µM (titrated, usually from 46.2 µM), hits mostly inhibitors. chicken DT40 Tdp1-/-;hTDP1 cells + 20 nM CPT, ATP luminescence, 48 h; note: nearly all actives have a fitted effect of over 55% in size
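Chicken DT40 Tdp1-/- cells stably complemented with human TDP1 were seeded at 400 cells/well in medium containing 20 nM camptothecin, exposed to pin-transferred compounds, and grown at 37 °C for at least 48 hr. Viability was read as ATP luminescence.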
ELG1 repair inh: blocks ELG1-dependent DNA repair in HEK293T cells. HEK293T ELG1-luciferase reporter, luminescence, 16 h; DNA damage induced by 5-fluorouridine. 330,000 tested, 2.3% active. Potency, µM (doses to about 46.1 µM), hits mostly inhibitors. AID 504467; note: nearly all actives have a fitted effect of over 55% in size
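In this reporter screen, reduction of luminescence relative to DMSO vehicle indicated activity. Compounds and 5-fluorouridine were added together to 2,000 cells per well, incubated for 16 hr at 37 °C, then developed with ONE-Glo.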
RORgamma inh: blocks mouse ROR gamma transcriptional activity. 310,000 tested, 5.4% active. Drosophila S2 Gal4-RORgamma UAS-luciferase reporter, 20 h. Potency, µM (series often up to 53.6 µM), hits mostly inhibitors. P51450. AID 2551; note: nearly all actives have a fitted effect of over 60% in size
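ROR gamma transcriptional activity was tracked as Gal4-UAS luciferase output in stably transfected Drosophila Schneider cells, with compound added 1 hr before 700 uM copper sulfate induction and a 20 hr ambient-temperature incubation.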
Hits are given with their value; - = inactive; ? = inconclusive; . = no result shown; [ ] = remark or other dose. Calls come from the whole dose curve; as a rule, active = well fitted curve in the direction sought with a large enough effect; inconclusive = small, poorly fitted or top-dose-only effect, or another doubt; inactive = no such curve, though single readings can be large; an effect the other way counts as inactive or inconclusive.

SMILES	Gal4-VP16 FLuc	DT40 TDP1 no CPT	12-LOX inh	TDP1 cell CPT	ELG1 repair inh	RORgamma inh
Cc1ccc(S(=O)(=O)Nc2c(C)nn(C)c2C)cc1C	.	13µM	-	21µM	-	.
Cc1ccn2c(CC(C)(C)C)c(-c3ccc(F)cc3)nc2c1	.	21µM	?	21µM	.	.
CC(NC(=O)CCc1cccs1)C1CCCO1 (centres undefined)	.	.	-	.	.	.
C/C(=N\NC(=O)c1cccs1)c1ccncc1	-	-	?	-	?	-
COc1cc(NC(=O)c2noc3c2CCc2ccccc2-3)cc(OC)c1OC	.	16µM	-	7.3µM	.	.
COc1ccc(NC(=O)C(c2ccc(C(F)(F)F)cc2)n2c(=O)c(-c3cc4ccccc4[nH]3)nc3ccccc32)cc1 (centres undefined)	.	?	-	18µM	.	.
Cc1cccc(CN2CCN(S(=O)(=O)c3c(C)noc3C)CC2)c1	.	.	-	.	.	.
CSc1ccc(CN(C)CC(=O)N(C)c2ccccc2C(=O)NCc2ccco2)cc1	.	.	-	.	.	.
CCOc1ccc(-c2c(C)nn3c(C)c(C(=O)NCc4ccc(C)o4)cnc23)cc1OCC	.	?	-	?	.	.
O=C(CCc1ncc(-c2ccc(F)cc2F)o1)NCc1ccco1	.	.	-	.	.	.
COc1ccc(NC(=S)NC(NC(=O)CCl)C(Cl)(Cl)Cl)c([N+](=O)[O-])c1 (centres undefined)	-	?	.	?	?	-
COC(=O)c1nnn(CC(=O)Nc2ccc(C)cc2Cl)c1C(=O)OC	.	.	-	.	.	.
O=S(Cc1cccc(C(F)(F)F)c1)Cc1cccc2ccccc12 (centres undefined)	.	.	-	.	.	.
c1ccc2c(c1)[nH]c1c(N3CCN(C4CCCCC4)CC3)ncnc12	-	15µM	-	?	-	-
CC(NC(=O)COC(=O)c1cc(NS(=O)(=O)c2ccc(Cl)c([N+](=O)[O-])c2)ccc1O)C1CC2CCC1C2 (centres undefined)	11.2µM	?	-	?	?	?
O=C(Nc1cccc(-c2cnc3ccccc3n2)c1)C1CC(=O)N(c2ccccc2)C1 (centres undefined)	-	23µM	-	21µM	?	?
CCOc1ccc(NC(=O)/C(C#N)=C/c2cn(CC(=O)O)c3ccccc23)cc1	-	-	-	-	?	-
COc1ccc(C(=O)OCC(=O)NC2CC2)cc1[N+](=O)[O-]	-	-	-	-	-	-
CC(C)NC(=S)N/N=C/c1ccc([N+](=O)[O-])cc1	.	.	-	.	.	.
CC(=O)NC1(C)CCN(Cc2cnc(-c3cccc(F)c3)s2)CC1	.	.	50.1µM	.	.	.
CN(C)/C=C1\C(=O)N(c2ccc([N+](=O)[O-])cc2)N=C1c1ccccc1	?	-	?	-	?	?
Brc1ccc(CSc2nnc(-c3cnccn3)n2Cc2ccco2)cc1	-[0.365 µM]	15µM	-	?	-	-
Cc1ccc(SCc2nc(-c3ccc(C(=O)NCCCN4CCOCC4)cc3)oc2C)cc1	.	.	-	.	.	.
O=C(Cn1ncc2c3ccccc3n(Cc3ccccc3)c2c1=O)N1CCN(c2ncccn2)CC1	-	?	.	-	?	-
COc1cccc2sc(N(Cc3cccnc3)C(=O)c3ccco3)nc12	.	?	-	16µM	.	.
CCOC(=O)C1CCN(C(=O)Cn2ncc3c4ccccc4n(Cc4ccccc4F)c3c2=O)CC1	.	4.61µM	-	3.26µM	.	.
O=C(NCCN1CCOCC1)c1cc(Cl)ccc1Cl	-	-	-	-	-	-
Cn1c(C(=O)N2CCN(c3cccc(C(F)(F)F)c3)CC2)cc2sccc21	-	?	-	-	?	?
